Data on 12 compounds can be found in PubChem BioAssay (NCI).

Structures are written as SMILES. This is part of a sample that, as a whole, favours compounds with a hit. Of some 83,000 tested, about 20% had one in any assay.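 Results are percent growth after 48 hours of single-concentration exposure. 100 means growth as in untreated cells, lower positive values show inhibition; negative values down to -100 show cell death.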 Activity calls are given as the source filed them. Rule for the calls: active = growth percent below 10; inactive = the rest.

The subject of this experiment is SK-OV-3 ovarian. In words: NCI-60 one-dose screen, 48 h (100 = growth as untreated, 0 = no growth, -100 = all killed). The settings on record: 10 µM.
Regarding `COc1ccc2[nH]c(O)c(N=NC(=O)COc3ccc(NC(=O)Nc4ccc(Cl)c(Cl)c4)cc3)c2c1`, the growth was -12.4% (active). The same measure for `O=C1NC(=NC23CC4CC(CC(C4)C2)C3)N/C1=C\c1ccc2ncccc2n1`: -10.5% (active); for `COC(=O)C(Cc1ccc(O)c(O)c1)NC(=O)C(CSC/C=C(\C)CCCC(C)CCCC(C)CCCC(C)C)NC(C)=O` (configuration not stated): 41.7% (inactive); for `O=C(Nc1ccncc1)c1ccc(-n2c(=O)[nH]c3ccccc3c2=O)cc1`: 99.3% (inactive). In the case of `CCCCCc1ccc(S(=O)(=O)N(C(C)=O)c2cc(-c3csc(N(C)C(C)=O)n3)ccc2N2CCN(C)CC2)cc1`, the growth is 96% (inactive).

As to `COc1ccc(-c2ccc(/C=N/NC(=O)c3[nH]c4ccc(Br)cc4c3-c3ccccc3)s2)cc1`, the growth was 117% (inactive). The figure for `CC(C)CCSc1nc(NC2CC2)c(C#N)c(-c2ccc(C(C)C)cc2)n1` is 96.5% (inactive); for `O=C(Nc1nc2ccc([N+](=O)[O-])cc2s1)Nc1ccccc1I` it is -7.59% (active); for `Cc1ccc(CSc2nc(Cl)c(C#N)c(-c3ccc(F)cc3)n2)cc1` it is 88.3% (inactive). For the compound `CCN1CCN(c2ccc(NC(=O)Nc3ccc(-c4cc(C(=O)NC)c5ncccc5n4)cc3)cc2C(F)(F)F)CC1`, the growth was -88.7% (active). With `COc1ccccc1NCc1ccc(CO)n1-c1ccc(C)cc1`, the growth was 81.5% (inactive). On to `CCCCCCCCCCCCCCCCCCCC(=O)NCCc1c[nH]c2ccc(OC(=O)NOCCOCCOCCOCCOCCOCCOCCOCCOCCOCCOCCOCCOCCOCCOCCOCCOCCOCCOCCOCCOCCOCCOC)cc12`, for which the growth is -10.1% (active).
